Screening data as filed in PubChem BioAssay.
3T3 cytotox: kills NIH 3T3 cells; NIH 3T3 viability, CellTiter-Glo ATP luminescence, 48-72 h; Potency, µM (series often up to 96.7 µM), for the others: at the highest dose activity change, negative = cytotoxicity, most hits filed as inhibitors; actives 4.3% (n = 94,000); further: nearly all actives have a fitted effect of over 55% in size
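ATP-dependent luminescence (CellTiter-Glo) served as the viability signal for NIH 3T3 cells treated with compound for 48 or 72 hr at 37 °C.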
NPR1 antag: antagonists of human natriuretic peptide receptor Npr1. Potency, µM (doses to about 46.3 µM), for inactives: at the highest dose activity change, negative = inhibition, most hits filed as inhibitors. actives 1.6% (n = 76,000). HEK293 hNpr1 GloSensor cGMP, ANP-stimulated luminescence. AID 1347048. P16066; calls by dose curve; further: nearly all actives have a fitted effect of over 60% in size
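Compound pre-incubated 30 min at room temperature on GloSensor-loaded HEK293 cells stably carrying hNpr1 and the pGS-40F cGMP biosensor. Stimulation uses hNppA at 0.1 nM final; luminescence is taken at baseline and 20 min post-agonist.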
HEK cytotox: kills HEK 293 cells; HEK 293 viability, ATP luminescence (CellTiter-Glo), 48-72 h; Potency, µM (top dose mostly 115 µM), inactives show top-dose activity change, negative = cytotoxicity, actives largely listed as inhibitors; actives 6.6% (n = 94,000); further: nearly all actives have a fitted effect of over 60% in size
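HEK 293 cells at 250 cells/well were exposed to compounds by pintool transfer for 48 or 72 hr at 37 degree Celsius, 5% CO2. Viability was read as ATP-coupled luminescence with CellTiter-Glo after 10 min at room temperature.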
Luciferase inh: Photinus pyralis luciferase inhibition; actives 2.5% (n = 76,000); AID 1347043; P08659; Potency, µM (doses to about 115 µM), most hits filed as inhibitors; purified P. pyralis luciferase, luminescence, biochemical; further: nearly all actives have a fitted effect of over 65% in size
Target sequence (P08659 whole entry, looked up): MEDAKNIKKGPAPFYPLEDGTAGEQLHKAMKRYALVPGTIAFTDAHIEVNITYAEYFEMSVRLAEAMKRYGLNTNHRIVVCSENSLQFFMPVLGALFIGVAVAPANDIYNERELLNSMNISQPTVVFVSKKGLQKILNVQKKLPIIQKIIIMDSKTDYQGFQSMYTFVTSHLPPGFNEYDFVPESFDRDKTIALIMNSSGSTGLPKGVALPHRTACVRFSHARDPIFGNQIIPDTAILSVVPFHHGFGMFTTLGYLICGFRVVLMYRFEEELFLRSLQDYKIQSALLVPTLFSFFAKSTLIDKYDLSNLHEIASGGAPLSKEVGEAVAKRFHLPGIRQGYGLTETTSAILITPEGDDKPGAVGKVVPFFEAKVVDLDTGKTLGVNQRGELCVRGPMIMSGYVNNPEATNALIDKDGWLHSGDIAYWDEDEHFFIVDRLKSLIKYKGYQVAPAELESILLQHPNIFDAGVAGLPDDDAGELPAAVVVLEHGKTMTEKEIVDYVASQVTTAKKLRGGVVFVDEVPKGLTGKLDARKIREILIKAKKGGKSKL
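Luminescence read by CCD imaging after purified firefly luciferase (10nM final) was added to substrate buffer holding 10uM D-luciferin and 10uM ATP, pH 7.5, pre-dosed with compound.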
* = called active by the depositor; i = inactive; ? = inconclusive; / = no result shown; [ ] = dose if it differs, or a comment. Sampled rows, rich in hits. Any-hit rate of the full collection: about 11%. Unless noted, the call rests on the fitted dose curve; in most records, active means well fitted curve in the direction sought with a large enough effect; inconclusive means small, poorly fitted or top-dose-only effect, or another doubt; inactive means no such curve, though single readings can be large; an effect the other way counts as inactive or inconclusive. On the % scale 0 is the no-effect control and ±100 the full control effect; potency means the concentration at half of the fitted maximal effect.

SMILES | 3T3 cytotox | NPR1 antag | HEK cytotox | Luciferase inh
O=C(c1ccc2c(c1)N(C(=O)c1ccccc1)CC2)N1CCN(c2cccc(Cl)c2)CC1 | ? | -25% | 32µM* | i
Cc1ccc(OCC(=O)c2ccc3c(c2)N(C(C)C(=O)NCC2CCCO2)C(=O)CO3)cc1C (centres undefined) | -9% | 1% | ? | i
COc1ccccc1N1CCCc2ncc(C(=O)Nc3cccnc3)cc21 | ? | -19%[70.6 µM] | 100µM* | i
COCCNC(=O)c1ccc2c(c1)OCCN(c1cccc(OC(F)(F)F)c1)C2 | ? | -26%[70.6 µM] | ? | i
CCOC(=O)C1(Cc2ccccc2Cl)CCNCC1 | ? | -2% | ? | i
CC[C@H]1CN(C(=O)Nc2cccc(C(F)(F)F)c2)CC[C@H]1CC(=O)Nc1ccccc1 | ? | -8%[70.6 µM] | 50µM* | i
O=C1COc2ccc(OCc3ccccc3)nc2CN1CCOc1ccccc1 | ? | ? | 89µM* | i
CN1C(=O)c2cccn2CC1CNC(=O)c1cc2ccccc2[nH]1 (centres undefined) | -7% | -1% | -26% | i
N#Cc1ccc(CN2C[C@@H](CO)[C@H](c3ccccn3)C2)cc1 | -20% | 4% | -8% | i
c1cc(-c2ccco2)cc(-c2nc(C3CCOC3)no2)c1 (centres undefined) | ? | -1% | -9% | 45µM*
O=C(C1CCCC1)N1CC2(CCN(Cc3ccccn3)CC2)Cc2ccccc21 | ? | / | 100µM* | /
CC(C)(C)NC(=O)N1CCCC(c2nc(CCOc3ccc(F)cc3)no2)C1 (centres undefined) | -22% | -19% | ? | i
O=C(NC1CCN(c2ccc3nnc(-c4ccccc4)n3n2)CC1)c1ccccc1F | -24% | / | ? | /
CC(=O)N(C)C1CCCc2ccccc21 (centres undefined) | 3%[174 µM] | 17%[70.6 µM] | -3%[230 µM] | i
COc1ccc(-c2cc(N3CCCN(C(=O)c4ccc(C(C)(C)C)cc4)CC3)n[nH]2)cc1 | ? | -1% | 40µM* | i
Cc1ccc(NC(=O)N2CCC(CCNC(=O)Cc3cccc(F)c3)CC2)cc1F | -19% | 3% | -10% | i
C=CCN(CC=C)C(=O)c1ccc(CN2C(=O)NC3(CCS(=O)(=O)CC3)C2=O)cc1 | i | 4% | -3% | i
Cc1nn2c(c1-c1cccnc1N1CCOCC1)N(CCC(C)C)CCC2 | ? | -25%[70.6 µM] | 40µM* | i
Cc1ccc(-c2cc3c(=O)n(CCNC(=O)Cc4c[nH]c5ccccc45)ccn3n2)c(C)c1 | -27% | ? | 40µM* | ?
O=C1NC2(CCN(Cc3ccccc3)C2)COc2ccccc21 (centres undefined) | ? | 2%[70.6 µM] | ? | i
COCCCNC(=O)c1ccc2nnc(-c3cccc(C(F)(F)F)c3)n2c1 | -23% | / | -9% | /
O=C1c2c(nc(COc3ccccc3)n2Cc2ccccc2)NCCN1Cc1ccccc1 | 32µM* | ? | 35µM* | i
COCCNC(=O)c1ccc2nnc(-c3ccoc3)n2c1 | -12%[138 µM] | / | 0%[172 µM] | /
COC(=O)[C@@H]1Cc2c([nH]c3ccccc23)[C@H]2C[C@@H](NC(C)C)C[C@@H](c3ccc(C)cc3)N21 | 40µM* | 0%[70.6 µM] | 35µM* | i
COc1cccc(Nc2cc3[nH]ccc3c(C(=O)NCc3c(C)cc(C)[nH]c3=O)n2)c1 | 40µM* | 1%[70.6 µM] | 71µM* | ?
SMILES | 3T3 cytotox | NPR1 antag | HEK cytotox | Luciferase inh
Cc1ccc(-c2nc(C)c(C(=O)Nc3ccc4c(c3)C(=O)N3CCC[C@H]3C(=O)N4)s2)cc1 | -11% | -7% | ? | 28µM*
COC1CCN(c2cc(-c3cccnc3)nc3c(C)noc23)CC1 | ? | 2%[70.6 µM] | -14%[172 µM] | i
C[C@]1(CO)C2CC[C@@H](O)[C@@H](CC(=O)NCc3cccs3)[C@]2(C)CC[C@H]1OC(=O)NC1CCCCC1 (some centres undefined) | ? | 4% | ? | i
CC(C)Oc1cccc2c1c(NC(=O)c1cccnn1)nn2Cc1ccccc1 | ? | -2% | 50µM* | ?
Cn1ncc2c(C(=O)NCc3cccc(Cl)c3)cc(-c3ccccc3)nc21 | -25% | / | -20% | /
COc1ccccc1-c1ccnc(N[C@H]2CO[C@H]3[C@@H]2OC[C@@H]3NC(=O)c2ccc(C(F)(F)F)cc2)n1 | ? | ? | ? | i
Cc1noc(C)c1Cc1ccc(C(=O)N2CCC(OCCOc3ccccc3)CC2)o1 | ? | / | 40µM* | /
